Measured values taken from PubChem BioAssay (NCATS).
“And” between values parts separate entries of the source, which are not always exact repeats. Equal values may be shown once. Inconclusive results are not listed. The source holds several records for some structures; these can differ, active in one and inactive in another. The source made the active and inactive calls. Unless noted, the call rests on the fitted dose curve; in most records, active means well fitted curve in the direction sought with a large enough effect; inconclusive means small, poorly fitted or top-dose-only effect, or another doubt; inactive means no such curve, though single readings can be large; an effect the other way counts as inactive or inconclusive.

Legend:
[1] = AP1 Signaling Pathway (AID 357; active means well fitted curve in either direction with a large enough effect, not every such curve was filed as active;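 further: ME-180 reporter cells stimulated with EGF at its EC50 level; on the % scale 0 is the no-effect control and ±100 the full control effect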)
Procedure, shortened: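 First, ME-180 AP-1-bla cells were cultured overnight at 37 °C in low-serum Opti-MEM. Next, titrated compounds with EC50 EGF were incubated 5 hours. Finally, CCF4 was added for 2.5 hours and the 460/530 nm ratio recorded.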

[2] = molecular target: Cytochrome P450 1A2 (Homo sapiens) (UniProt P05177); experiment: p450-cyp1a2 (AID 410; calls by dose curve;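 further: -100% = full effect of reference inhibitor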)
Sequence of Cytochrome P450 1A2 (Homo sapiens) (P05177 whole entry, looked up): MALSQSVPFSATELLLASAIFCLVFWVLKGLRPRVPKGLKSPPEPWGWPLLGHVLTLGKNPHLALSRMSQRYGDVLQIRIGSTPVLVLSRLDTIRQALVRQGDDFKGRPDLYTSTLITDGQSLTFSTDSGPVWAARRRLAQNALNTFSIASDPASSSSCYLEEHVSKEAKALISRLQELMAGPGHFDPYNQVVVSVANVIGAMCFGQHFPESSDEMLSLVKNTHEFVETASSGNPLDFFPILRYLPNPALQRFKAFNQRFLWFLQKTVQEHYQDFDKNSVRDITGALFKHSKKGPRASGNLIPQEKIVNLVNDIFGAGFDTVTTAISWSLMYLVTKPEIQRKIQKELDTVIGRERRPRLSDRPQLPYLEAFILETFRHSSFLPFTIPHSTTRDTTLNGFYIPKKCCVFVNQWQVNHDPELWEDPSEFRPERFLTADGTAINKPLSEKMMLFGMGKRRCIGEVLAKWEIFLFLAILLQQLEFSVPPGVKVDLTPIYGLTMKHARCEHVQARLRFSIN
Procedure, shortened: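 20nM CYP1A2 with 100uM Luciferin-ME (at Km) in 100mM KPO4; compound preincubated 10 min, NADPH regeneration added, 60 min at room temperature. Luciferin quantified by luminescence after detection reagent; normalized to 57 uM furafylline.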

[3] = NFAT Signaling Pathway (AID 444; active means well fitted curve in either direction with a large enough effect, not every such curve was filed as active;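 further: carbachol stimulus at about its EC50 of 1 µM final; on the % scale 0 is the no-effect control and ±100 the full control effect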); settings: Jurkat NFAT-bla M1, carbachol, beta-lactamase ratio, 5 h; at 38 µM (top of the series)
Procedure, shortened: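 Read-out: CCF4 FRET ratio (460 nm/530 nm) after 1 h RT dye loading, used for %activity and AC50 from titration series. Cells: Jurkat NFAT-β-lactamase/M1 line, treated with compound plus 1 uM carbachol for 5 h, 37 °C.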

[4] = Stat Signaling Pathway (AID 446; active means well fitted curve in either direction with a large enough effect, not every such curve was filed as active;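 further: ME-180 cervical cancer cells given 40 pM IL-6 alongside compound; SIE-controlled beta-lactamase reporter measured as 460/530 nm FRET emission ratio; on the % scale 0 is the no-effect control and ±100 the full control effect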)
Procedure, shortened: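 IL-6/STAT signaling read in ME-180 cells via an SIE beta-lactamase reporter. Stimulus was 40 pM IL-6 (its AC50) for 5 hrs, so both activation and inhibition register.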

[5] = molecular target: Glucocorticoid receptor (Homo sapiens) (UniProt P04150); experiment: GR-GFP Redistribution (AID 450;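 active means compounds whose dose series gives a full or clear partial fitted curve of increased nuclear translocation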; further: potency means the concentration at half of the fitted maximal effect); settings: U2OS GR-GFP nuclear translocation, laser cytometry, 2 h
Sequence of Glucocorticoid receptor (Homo sapiens) (P04150 whole entry, looked up, the tested form may be a part): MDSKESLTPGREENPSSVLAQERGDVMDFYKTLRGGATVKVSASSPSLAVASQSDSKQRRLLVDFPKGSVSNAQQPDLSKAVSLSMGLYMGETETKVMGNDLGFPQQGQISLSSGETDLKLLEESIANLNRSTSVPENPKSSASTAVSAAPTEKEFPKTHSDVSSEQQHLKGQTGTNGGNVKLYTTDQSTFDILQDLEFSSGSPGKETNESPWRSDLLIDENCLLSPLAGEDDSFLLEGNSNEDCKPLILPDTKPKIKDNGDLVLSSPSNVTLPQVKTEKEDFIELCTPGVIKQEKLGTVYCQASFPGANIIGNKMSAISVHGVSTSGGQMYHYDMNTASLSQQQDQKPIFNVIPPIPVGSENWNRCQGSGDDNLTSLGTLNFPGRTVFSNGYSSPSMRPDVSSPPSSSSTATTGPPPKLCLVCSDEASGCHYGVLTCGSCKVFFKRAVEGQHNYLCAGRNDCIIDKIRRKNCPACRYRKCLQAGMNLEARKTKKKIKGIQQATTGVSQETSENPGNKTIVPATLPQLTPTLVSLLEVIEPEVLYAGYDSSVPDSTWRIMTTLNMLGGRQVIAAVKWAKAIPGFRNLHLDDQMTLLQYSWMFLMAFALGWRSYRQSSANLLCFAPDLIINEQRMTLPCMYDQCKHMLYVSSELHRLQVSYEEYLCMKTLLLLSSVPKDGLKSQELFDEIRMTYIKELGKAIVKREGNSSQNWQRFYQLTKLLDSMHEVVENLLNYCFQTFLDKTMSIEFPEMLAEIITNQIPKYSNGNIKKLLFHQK

[6] = molecular target: Glucocorticoid receptor (Homo sapiens) (UniProt P04150); experiment: GR-EFC Redistribution (AID 451; calls by dose curve; further: potency means the concentration at half of the fitted maximal effect); settings: CHO-K1 GR-EFC translocation, beta-gal luminescence, 2 h
Procedure, shortened: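 Translocation of GR-ED fusion to nuclear EA restores b-gal, read by luminescence after 1 h room-temperature detection. Engineered CHO-K1 biosensor cells, 1,000/well, exposed 2 h at 37 C to titrations up to 46 uM final.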

[7] = molecular target: 3',5'-cyclic-AMP phosphodiesterase 4B (Homo sapiens) (UniProt Q07343); experiment: qHTS Assay for Inhibitors of PDE-IV (AID 607; active means well fitted activation curve with a large enough effect in the main read-out, with a control signal flat, not every such curve was filed as active; further: % of control where 0% means no effect)
Sequence of 3',5'-cyclic-AMP phosphodiesterase 4B (Homo sapiens) (Q07343 whole entry, looked up): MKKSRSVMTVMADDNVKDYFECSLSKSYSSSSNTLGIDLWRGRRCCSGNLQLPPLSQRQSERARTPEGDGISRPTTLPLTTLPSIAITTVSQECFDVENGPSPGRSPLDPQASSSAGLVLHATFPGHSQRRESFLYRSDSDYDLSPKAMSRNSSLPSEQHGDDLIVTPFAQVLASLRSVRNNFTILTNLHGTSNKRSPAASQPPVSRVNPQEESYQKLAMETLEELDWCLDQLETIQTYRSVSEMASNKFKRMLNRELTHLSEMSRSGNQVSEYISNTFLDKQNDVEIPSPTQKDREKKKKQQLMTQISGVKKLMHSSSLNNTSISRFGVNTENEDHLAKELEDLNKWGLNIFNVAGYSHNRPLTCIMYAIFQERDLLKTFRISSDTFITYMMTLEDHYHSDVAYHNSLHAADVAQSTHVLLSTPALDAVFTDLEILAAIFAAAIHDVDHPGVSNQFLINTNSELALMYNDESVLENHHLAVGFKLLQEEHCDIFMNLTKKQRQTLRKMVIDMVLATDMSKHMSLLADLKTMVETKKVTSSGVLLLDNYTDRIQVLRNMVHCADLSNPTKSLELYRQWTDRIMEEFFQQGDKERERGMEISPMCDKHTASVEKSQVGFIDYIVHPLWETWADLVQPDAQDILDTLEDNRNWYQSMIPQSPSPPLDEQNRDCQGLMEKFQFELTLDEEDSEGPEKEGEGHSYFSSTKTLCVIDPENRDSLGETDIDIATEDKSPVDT
Procedure, shortened: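 Live HEK293 cells with a modified cyclic nucleotide-gated (CNG) channel report intracellular cAMP via membrane-potential dye fluorescence (ex 535/em 590 nm). Endogenous PDE-IV was targeted. Compounds were tested at up to 22.9 uM final; RO 20-1724 100 uM served as control.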

[8] = molecular target: Guanine nucleotide-binding protein G(i) subunit alpha-1 (Homo sapiens) (UniProt P63096); experiment: qHTS Assay for Inhibitors of RGS12 GoLoco Motif Activity (Green Fluorophore) (AID 879);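 further: 0% = labeled peptide with Gαi1 and full inhibition = labeled peptide alone without protein; negative values mean loss of peptide binding seen as reduced polarization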
Sequence of Guanine nucleotide-binding protein G(i) subunit alpha-1 (Homo sapiens) (P63096 whole entry, looked up): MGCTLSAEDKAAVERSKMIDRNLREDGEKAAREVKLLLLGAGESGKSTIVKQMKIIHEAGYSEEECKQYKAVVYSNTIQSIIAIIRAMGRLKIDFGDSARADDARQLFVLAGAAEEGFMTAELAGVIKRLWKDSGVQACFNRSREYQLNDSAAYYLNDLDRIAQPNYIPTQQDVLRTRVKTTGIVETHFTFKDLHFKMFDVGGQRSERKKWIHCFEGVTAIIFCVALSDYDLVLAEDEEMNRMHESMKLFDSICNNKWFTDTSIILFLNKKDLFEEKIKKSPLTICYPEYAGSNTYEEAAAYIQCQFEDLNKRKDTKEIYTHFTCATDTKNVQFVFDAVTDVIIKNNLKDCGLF
Procedure, shortened: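 Fluorescence polarization assay: 50 nM Gαi1 with 10 nM FITC-labeled RGS12 GoLoco peptide in 10 mM Tris pH 7.5, 150 mM NaCl, 0.1 mM GDP, 0.05% NP40, 10 min at room temperature with compound.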

[9] = molecular target: Pyruvate kinase (Leishmania mexicana) (UniProt Q27686); experiment: qHTS Validation Assay for Inhibitors of Leishmania Mexicana Pyruvate Kinase (AID 945);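 further: 0% = DMSO only neutral control wells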
Sequence of Pyruvate kinase (Leishmania mexicana) (Q27686 2-499 E452W): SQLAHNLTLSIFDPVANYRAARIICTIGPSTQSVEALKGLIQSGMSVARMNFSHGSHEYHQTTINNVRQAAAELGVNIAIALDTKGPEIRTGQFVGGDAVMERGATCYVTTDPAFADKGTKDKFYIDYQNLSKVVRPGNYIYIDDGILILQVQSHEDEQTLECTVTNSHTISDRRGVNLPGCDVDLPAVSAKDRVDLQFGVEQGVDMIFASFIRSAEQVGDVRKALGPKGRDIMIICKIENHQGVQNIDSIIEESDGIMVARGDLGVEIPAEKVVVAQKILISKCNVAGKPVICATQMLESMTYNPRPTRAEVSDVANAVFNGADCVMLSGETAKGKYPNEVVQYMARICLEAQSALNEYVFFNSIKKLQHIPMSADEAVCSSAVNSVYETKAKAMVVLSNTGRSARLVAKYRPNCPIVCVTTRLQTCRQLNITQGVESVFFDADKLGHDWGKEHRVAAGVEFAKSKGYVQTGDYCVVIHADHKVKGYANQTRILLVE
Procedure, shortened: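 Compounds are tested as eight-point concentration series. Reactions contain 0.2 nM LmPYK E451W, 0.5 mM PEP, 0.1 mM ADP, 7 mM MgCl2 and 50 mM KCl at pH 7.2, run 1 h at room temperature, then read by PKLight luminescence.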

[10] = molecular target: Pyruvate kinase PKM (Homo sapiens) (UniProt P14618); experiment: qHTS Assay for Activators of Human Muscle Pyruvate Kinase (AID 954; active means well fitted curve in the direction sought with a large enough effect, not every such curve was filed as active;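 further: 0% = uninhibited enzyme and -100% = no enzyme or full thiadiazolimine inhibition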)
Procedure, shortened: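 Enzyme was run at intermediate activity so both inhibitors and activators could be detected. ATP formed from ADP and PEP by 0.1 nM human PKM2 during a 1 h room-temperature incubation was quantified by coupled luciferase luminescence.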

[11] = molecular target: Alpha-galactosidase (Coffea arabica) (UniProt Q42656); experiment: Counterscreen for Glucocerebrosidase Inhibitors: qHTS Assay for Coffee Bean alpha-Galactosidase at pH 4.5 (AID 957);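 further: plate controls were enzyme alone for no effect and no enzyme for full effect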
Sequence of Alpha-galactosidase (Coffea arabica) (Q42656 whole entry, looked up): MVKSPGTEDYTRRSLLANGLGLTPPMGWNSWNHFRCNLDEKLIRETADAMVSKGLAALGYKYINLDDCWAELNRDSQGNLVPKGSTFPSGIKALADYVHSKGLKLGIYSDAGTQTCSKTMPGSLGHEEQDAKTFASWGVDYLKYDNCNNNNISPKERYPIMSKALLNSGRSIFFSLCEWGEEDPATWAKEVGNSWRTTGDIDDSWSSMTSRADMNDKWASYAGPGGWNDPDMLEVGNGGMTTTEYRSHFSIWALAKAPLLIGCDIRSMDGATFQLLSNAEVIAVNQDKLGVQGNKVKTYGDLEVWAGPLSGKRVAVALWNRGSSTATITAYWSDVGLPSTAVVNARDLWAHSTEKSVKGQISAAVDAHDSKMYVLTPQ
Procedure, shortened: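 Coffee bean enzyme (2 nM) with 80 uM 4-methylumbelliferyl alpha-D-galactopyranoside in 50 mM citric acid, 0.005% Tween-20, pH 4.5, 20 min at room temperature; compounds 0.7 nM–77 uM. Stopped at pH 10, fluorescence 365/440 nm; AC50 from Hill fits.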

[12] = molecular target: Alpha-galactosidase A (Homo sapiens) (UniProt P06280); experiment: Counterscreen for Glucocerebrosidase Inhibitors: qHTS Assay for Human alpha-Galactosidase at pH 4.5 (AID 992); further: 0% is about no effect
Sequence of Alpha-galactosidase A (Homo sapiens) (P06280 whole entry, looked up): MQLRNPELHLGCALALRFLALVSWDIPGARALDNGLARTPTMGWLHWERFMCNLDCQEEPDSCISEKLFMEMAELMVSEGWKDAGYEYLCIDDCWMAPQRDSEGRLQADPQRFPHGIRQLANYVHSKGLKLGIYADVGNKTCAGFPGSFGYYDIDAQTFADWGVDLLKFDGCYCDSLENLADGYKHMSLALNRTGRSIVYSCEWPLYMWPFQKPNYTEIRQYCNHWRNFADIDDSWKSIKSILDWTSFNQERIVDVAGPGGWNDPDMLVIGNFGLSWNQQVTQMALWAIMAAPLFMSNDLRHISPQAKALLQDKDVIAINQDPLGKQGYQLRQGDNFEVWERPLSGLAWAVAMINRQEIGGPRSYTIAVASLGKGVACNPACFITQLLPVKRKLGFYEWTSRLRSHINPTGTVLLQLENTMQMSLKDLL
Procedure, shortened: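 Read-out is 4-methylumbelliferone fluorescence (365 nm excitation, 440 nm emission) after a pH 10 NaOH/glycine stop. Reactions held 2 nM enzyme and 80 uM substrate at pH 4.5 for 20 min at room temperature.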

[13] = molecular target: alpha-glucosidase (Oryza sativa, rice) (UniProt Q653V4); experiment: Counterscreen for Glucocerebrosidase Inhibitors: qHTS Assay for Rice alpha-Glucosidase at pH 5.0 (AID 997);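 further: 0% = full activity with enzyme and -100% = basal without enzyme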
Procedure, shortened: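 Rice alpha-glucosidase (4 nM final) with 400 uM 4-methylumbelliferyl-alpha-D-glucopyranoside in citrate buffer pH 5.0, 20 min at room temperature, stopped at pH 10; fluorescence 365/440 nm, compounds 0.7 nM–77 uM, AC50 from Hill fits.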

[14] = molecular target: Alpha-galactosidase (Coffea arabica) (UniProt Q42656); experiment: Counterscreen for Glucocerebrosidase Inhibitors: qHTS Assay for Coffee Bean alpha-Galactosidase at pH 5.9 (AID 998);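 further: plate controls were uninhibited enzyme for no effect and no-enzyme basal signal for full effect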
Procedure, shortened: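 Compounds were titrated from 0.7 nM to 77 uM against green coffee bean alpha-galactosidase (2 nM) using 80 uM fluorogenic 4-methylumbelliferyl substrate. After 20 min at room temperature, reactions were stopped at pH 10 and read by fluorescence.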

[15] = molecular target: DNA dC->dU-editing enzyme APOBEC-3G (Homo sapiens) (UniProt Q9HC16); experiment: qHTS for inhibitors of Vif-A3G interactions: Validation (AID 588379); further: 0% is about no effect
Sequence of DNA dC->dU-editing enzyme APOBEC-3G (Homo sapiens) (Q9HC16 whole entry, looked up): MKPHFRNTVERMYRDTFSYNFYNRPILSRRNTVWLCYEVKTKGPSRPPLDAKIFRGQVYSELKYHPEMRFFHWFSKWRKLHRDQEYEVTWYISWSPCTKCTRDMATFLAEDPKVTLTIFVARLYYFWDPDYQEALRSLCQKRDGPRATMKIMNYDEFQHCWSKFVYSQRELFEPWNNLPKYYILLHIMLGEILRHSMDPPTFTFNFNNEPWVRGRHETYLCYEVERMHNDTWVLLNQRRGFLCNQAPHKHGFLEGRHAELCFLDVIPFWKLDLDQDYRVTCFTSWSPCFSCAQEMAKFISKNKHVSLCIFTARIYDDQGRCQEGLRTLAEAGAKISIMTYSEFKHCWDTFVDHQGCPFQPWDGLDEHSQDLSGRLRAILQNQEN
Procedure, shortened: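 HeLa cells stably expressing Vif and A3G-eYFP, 700 cells/well, incubated overnight at 37 deg C, then exposed to compound overnight at 37 deg C. Inhibition of Vif-mediated degradation read as increased yellow fluorescence (Ex 488/Em 500-530) by laser-scanning cytometry.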

[16] = test system: Zika virus NS2B-NS3 protease; experiment: Primary screen GU AMC qHTS for Zika virus inhibitors (AID 1347154);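 further: 0% = no-inhibitor control and -100% = no-enzyme control; nearly all actives have a fitted effect of over 70% in size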
Procedure, shortened: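 Fluorogenic AMC-substrate cleavage by noncovalent NS2B-NS3 protease complex (25 nM, pH 8.0 Tris buffer with Tween 20) followed for 15 minutes at room temperature (~20% conversion). Percent inhibition from ex340/em450 signal change, fitted by 4-parameter Hill equation.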

[17] = Primary qHTS for small molecule stabilizers of the endoplasmic reticulum resident proteome: Secreted ER Calcium Modulated Protein (SERCaMP) assay (AID 1508630); further: on the % scale 0 is the no-effect control and ±100 the full control effect
Procedure, shortened: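 GLuc-SERCaMP-expressing SH-SY5Y cells, pretreated 16 h with compound, are challenged with thapsigargin to empty ER calcium stores; after 4 h, coelenterazine is added directly to the medium and luminescence is imaged.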

[18] = molecular target: Mitogen-activated protein kinase 10 (Mus musculus) (UniProt Q61831); experiment: JNK3 AlphaScreen Assay (AID 530; active means well fitted curve in either direction with a large enough effect, not every such curve was filed as active)
Procedure, shortened: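 Compound titrations were preincubated 15 minutes at room temperature with substrate, antibody and pre-activated JNK3-containing HepG2 lysate. Reactions were started with 10 uM ATP and stopped with EDTA-containing bead buffer for AlphaScreen detection.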

[19] = qHTS Assay for Lipid Storage Modulators (AID 1519; calls by dose curve); settings: Drosophila S3 cells, BODIPY lipid droplet/cell ratio, laser cytometry, cells loaded with oleic acid; for activity change, negative = inhibition: at 57.5 µM (top of the series)
Procedure, shortened: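 Cells seeded at 5,000 per well were treated with compounds over a concentration series and loaded with oleic acid (400 uM, as added). Lipid droplet fluorescence (488 nm excitation, 500-530 nm channel) was read by laser-scanning cytometry and normalized to 20 uM Triacsin C.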

[20] = molecular target: Ubiquitin carboxyl-terminal hydrolase 1 (Homo sapiens) (UniProt O94782); experiment: Inhibitors of USP1/UAF1: Pilot qHTS (AID 504865);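 further: rhodamine fluorescence freed from ubiquitin-rhodamine substrate followed over time; top concentration of the series differs between compounds; on the % scale 0 is the no-effect control and ±100 the full control effect; nearly all actives have a fitted effect of over 35% in size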
Sequence of Ubiquitin carboxyl-terminal hydrolase 1 (Homo sapiens) (O94782 whole entry, looked up): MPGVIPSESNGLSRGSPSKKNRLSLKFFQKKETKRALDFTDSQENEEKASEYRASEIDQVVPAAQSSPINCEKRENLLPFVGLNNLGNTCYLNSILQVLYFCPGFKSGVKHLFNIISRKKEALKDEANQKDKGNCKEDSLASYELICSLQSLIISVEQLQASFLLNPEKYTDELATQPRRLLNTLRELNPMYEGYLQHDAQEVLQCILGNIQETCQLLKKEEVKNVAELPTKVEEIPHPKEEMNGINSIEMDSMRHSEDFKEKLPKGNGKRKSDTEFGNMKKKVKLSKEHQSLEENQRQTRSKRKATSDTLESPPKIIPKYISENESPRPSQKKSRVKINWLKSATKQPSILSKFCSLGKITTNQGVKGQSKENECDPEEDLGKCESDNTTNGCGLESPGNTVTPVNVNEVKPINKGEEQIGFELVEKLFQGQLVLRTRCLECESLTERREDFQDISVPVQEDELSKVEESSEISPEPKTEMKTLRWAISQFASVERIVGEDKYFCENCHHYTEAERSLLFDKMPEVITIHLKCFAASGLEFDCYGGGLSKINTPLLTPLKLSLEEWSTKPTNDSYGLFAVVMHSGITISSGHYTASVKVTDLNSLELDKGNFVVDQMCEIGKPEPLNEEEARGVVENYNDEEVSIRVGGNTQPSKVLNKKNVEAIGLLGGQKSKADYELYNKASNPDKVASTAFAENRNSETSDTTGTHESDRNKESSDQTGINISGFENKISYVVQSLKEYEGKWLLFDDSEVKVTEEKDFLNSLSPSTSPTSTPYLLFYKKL
Procedure, shortened: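 Deubiquitinase activity followed as kinetic rhodamine fluorescence release from 150 nM Ub-Rho. 1 nM USP1/UAF1 with compound, after 15 min room-temperature preincubation, in HEPES pH 7.8 buffer containing TCEP, EDTA, BSA and Tween-20.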

[21] = measured here: cell count channel max response
[22] = measured here: lipid channel max response

COC(=O)N1CCN(C(=O)Cc2ccc(Cl)c(Cl)c2)[C@H](CN2CCCC2)C1
> 46 µM (inactive) and 1.28 µM (active): Potency [5]
inactive: outcome [1] | Potency [2] | activity change, negative = inhibition [3] -16% | outcome [4] | Potency [6] > 46 µM | Potency [7] | outcome [8] | outcome [9] | outcome [10] | outcome [11] | outcome [12] | outcome [13] | outcome [14] | Potency [15] | Potency [16] | Potency [17]

CC(C)NC[C@H](O)c1ccc(N)c(C#N)c1
17.3%: max response [19, 21]
26.1%: max response [19, 22]
inactive: Potency [5] > 46 µM | Potency [6] > 46 µM | outcome [18] | activity change, negative = inhibition [19] 11.2% | Potency [20] | Potency [15] | Potency [16] | Potency [17]

CCCCC[C@H]1C(=O)O[C@H](C)[C@H](NC(=O)c2cccc(NC=O)c2O)C(=O)O[C@@H](C)[C@@H]1OC(=O)CC(C)C
inactive: Potency [16] | Potency [17]

CCNC(=O)[C@@H]1O[C@@H](n2cnc3c(N)ncnc32)[C@H](O)[C@H]1O
-10.6%: max response [19, 22]
inactive: Potency [2] | Potency [5] > 46 µM | Potency [6] > 46 µM | Potency [7] | activity change, negative = inhibition [19] 0.939% | Potency [20] | Potency [15] | Potency [16]
-12.5%: max response [19, 21]

C=C(C)[C@H]1CN[C@H](C(=O)O)[C@@H]1CC(=O)O
inactive: Potency [2] | Potency [5] > 46 µM | Potency [6] > 46 µM | outcome [18] | Potency [7] | outcome [8] | outcome [9] | outcome [10] | outcome [11] | outcome [12] | outcome [13] | outcome [14] | Potency [20] | Potency [15] | Potency [16] | Potency [17]
